The test system of test [1] is Vero E6 infected with SARS-CoV-2. Kind of test: morphology score (similarity to uninfected cells); higher = more like uninfected cells. The note with it: 24 h.
Test [2] shares this test system. Kind of test: SARS-CoV-2 infection rate relative to infected DMSO; higher = more infection, active = 60 or less. The note with it: 24 h.

28 molecules from the supplement of paper PMC13380429 can be followed below.

The structures appear in SMILES notation.

In turn, `C[C@@H](Oc1ccc2[nH]nc(/C=C/c3cnn(CCO)c3)c2c1)c1c(Cl)cncc1Cl` (10 µM) returned a morphology score in test [1] of -0.00865. In test [2], the SARS-CoV-2 infection rate was 120% (inactive).

Take `CCCCCCCC/C=C\CCCCCCCC(=O)NCCO` [oleoylethanolamide] (10 µM): the morphology score in test [1] is 0.0636. Further, in test [2], the SARS-CoV-2 infection rate was 102% (inactive).

For `COc1ccc([C@@H]2CC(=O)c3c(O)cc(O[C@@H]4O[C@H](CO[C@@H]5O[C@@H](C)[C@H](O)[C@@H](O)[C@H]5O)[C@@H](O)[C@H](O)[C@H]4O)cc3O2)cc1O` [hesperidin] (10 µM), the morphology score in test [1] was -0.132. The SARS-CoV-2 infection rate in test [2] is 108% (inactive).

On to `COC1=C2C[C@@H](C)C[C@H](OC)[C@H](O)[C@@H](C)/C=C(\C)[C@H](OC(N)=O)[C@@H](OC)/C=C\C=C(/C)C(=O)NC(=CC1=O)C2=O` [geldanamycin] (0.833333 µM), for which, in test [1], the morphology score was -0.177. Besides, in test [2], the SARS-CoV-2 infection rate is 98.5% (inactive).

As for `C=CC(=O)Nc1cccc(Nc2nc(Nc3ccc(N4CCN(C(C)=O)CC4)cc3OC)ncc2C(F)(F)F)c1` [rociletinib] (10 µM), the morphology score in test [1] was -0.408. In test [2], the SARS-CoV-2 infection rate is 106% (inactive).

In test [1], `Cc1ccc(-c2nc3ccc(C)cn3c2CC(=O)N(C)C)cc1` (10 µM) came in with a morphology score of 0.137. The SARS-CoV-2 infection rate in test [2] was 98.5% (inactive).

`CN(C)C[C@H](O)Cn1c2ccc(Br)cc2c2cc(Br)ccc21` (racemic) [wiskostatin] (0.833333 µM) returned a morphology score in test [1] of 0.146. Moreover, the SARS-CoV-2 infection rate in test [2] is 110% (inactive).

`CC(C)(C)c1ccc(O)cc1` [4-tert-butylphenol] (10 µM) yielded a morphology score in test [1] of 0.0892. Besides, the SARS-CoV-2 infection rate in test [2] is 110% (inactive).

In test [1], `CC(C)(O)[C@@H]1[C@H]2OC(=O)[C@@H]1[C@]1(O)C[C@H]3O[C@]34C(=O)O[C@H]2[C@]14C` [picrotin] (10 µM) had a morphology score of 0.0343. Further, the SARS-CoV-2 infection rate in test [2] was 111% (inactive).

As for `CN(C)CC[C@H](CSc1ccccc1)Nc1ccc(S(=O)(=O)NC(=O)c2ccc(N3CCN(Cc4ccccc4-c4ccc(Cl)cc4)CC3)cc2)cc1[N+](=O)[O-]` (10 µM), in test [1], the morphology score came to 0.105. The SARS-CoV-2 infection rate in test [2] was 108% (inactive).

The molecule `Cc1ccccc1NC(=N)Nc1ccccc1C` [ditolylguanidine] (10 µM) had a morphology score in test [1] of -0.286. For the same molecule, the SARS-CoV-2 infection rate in test [2] is 117% (inactive).

For `CCCCc1nc(C)c(CC(=S)N(C)C)c(=O)n1Cc1ccc(-c2ccccc2-c2nnn[nH]2)cc1` [fimasartan] (10 µM), the morphology score in test [1] was 0.0951. Also, the SARS-CoV-2 infection rate in test [2] is 112% (inactive).

`Nc1nc(NC2CC2)c2ncn([C@H]3C=C[C@@H](CO)C3)c2n1` (10 µM) yielded a morphology score in test [1] of 0.0446. Further, the SARS-CoV-2 infection rate in test [2] is 102% (inactive).

`Cn1cnc2c(F)c(Nc3ccc(Br)cc3F)c(C(=O)NOCCO)cc21` [binimetinib] (0.833333 µM) displayed a morphology score in test [1] of -0.00339. Besides, the SARS-CoV-2 infection rate in test [2] was 110% (inactive).

In test [1], `CC(C)(C)CC(C)(C)c1ccc(OCCOCC[N+](C)(C)Cc2ccccc2)cc1` [benzethonium] (10 µM) gave a morphology score of -0.104. Moreover, in test [2], the SARS-CoV-2 infection rate is 108% (inactive).

In test [1], `Cn1c(Nc2ccc(C(F)(F)F)cc2)nc2cc(Oc3ccnc(-c4ncc(C(F)(F)F)[nH]4)c3)ccc21` (10 µM) had a morphology score of -0.041. The SARS-CoV-2 infection rate in test [2] was 100% (inactive).

`CCc1ccc(Cc2ccc3c(c2)[C@]2(OC3)O[C@H](CO)[C@@H](O)[C@H](O)[C@H]2O)cc1` [tofogliflozin] (10 µM) displayed a morphology score in test [1] of 0.023. The SARS-CoV-2 infection rate in test [2] is 94.5% (inactive).

In test [1], `O=C(O)Cc1ccc2c(c1)C(=O)c1ccccc1CO2` [isoxepac] (10 µM) yielded a morphology score of 0.152. For the same molecule, the SARS-CoV-2 infection rate in test [2] is 103% (inactive).

`Nc1nc2c(cnn2CCc2ccccc2)c2nc(-c3ccco3)nn12` (10 µM) registered a morphology score in test [1] of -0.139. In addition, the SARS-CoV-2 infection rate in test [2] was 112% (inactive).

`CO[C@@H](C(=O)N1Cc2[nH]nc(NC(=O)c3ccc(N4CCN(C)CC4)cc3)c2C1)c1ccccc1` [danusertib] (10 µM) gave a morphology score in test [1] of 0.109. Also, the SARS-CoV-2 infection rate in test [2] is 115% (inactive).

In test [1], `N#CSc1cc(SC#N)c(N)nc1N` (0.833333 µM) gave a morphology score of 0.125. The SARS-CoV-2 infection rate in test [2] is 98.5% (inactive).

Molecule `NCCCNCCCCNCCCN` [spermine] (10 µM) yielded a morphology score in test [1] of 0.0211. In addition, the SARS-CoV-2 infection rate in test [2] was 107% (inactive).

Turning to `CC(C)(C)C(=O)NCCCC(=O)O` [pivagabine] (10 µM), in test [1], the morphology score stood at 0.0513. Also, in test [2], the SARS-CoV-2 infection rate was 105% (inactive).

As for `COc1cc(NC(C)CCCN)c2ncccc2c1` (stereo unspecified) [primaquine] (10 µM), in test [1], the morphology score was determined as 0.491. The SARS-CoV-2 infection rate in test [2] was 76.5% (inactive).

The molecule `CCCC(=O)Nc1ncnc2c1ncn2[C@@H]1O[C@@H]2COP(=O)(O)O[C@H]2[C@H]1OC(=O)CCC` [bucladesine] (10 µM) yielded a morphology score in test [1] of 0.0459. For the same molecule, the SARS-CoV-2 infection rate in test [2] was 104% (inactive).

In test [1], `CN(C)c1ccc(/C=C2\CCCN=C2c2cccnc2)cc1` [DMAB-anabaseine] (10 µM) registered a morphology score of 0.121. The SARS-CoV-2 infection rate in test [2] is 96.5% (inactive).

Turning to `CCOC(N)=O` [urethane] (10 µM), the morphology score in test [1] is -0.0716. Besides, in test [2], the SARS-CoV-2 infection rate was 106% (inactive).

For the molecule `CN(C)CCN(Cc1ccccc1)c1ccccn1` [tripelennamine] (10 µM), the morphology score in test [1] was -0.0386. The SARS-CoV-2 infection rate in test [2] is 110% (inactive).
